High-throughput results: PubChem, National Center for Advancing Translational Sciences (NCATS)
TDP1 cell noCPT – qHTS for Inhibitors of human tyrosyl-DNA phosphodiesterase 1 (TDP1): qHTS in cells in absence of CPT; DT40 Tdp1-/- hTDP1 cells, no CPT, ATP luminescence, 48 h; Potency, µM (series often up to 46.2 µM), without a hit: at the top dose activity change, negative = growth inhibition, actives largely listed as inhibitors; actives 15% (n = 420,000); AID 686978, 2013; note: nearly all actives have a fitted effect of over 55% in size
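Readout: luminescence from CellTiter-Glo after 30 min in the dark at RT. Cells: DT40 Tdp1-/- with stable hTDP1, 400/well. Exposure: compounds alone, ≥48 hr, 37 °C.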
KB-V1 MDR tox – qHTS assay for MDR1-selective chemotherapeutics: Primary screen using the drug-selected MDR subline cells KB-V1; AID 1347076, 2019; actives 3.4% (n = 400,000); KB-V1 MDR cells viability, CellTiter-Glo, 72 h; Potency, µM (highest dose often 46.1 µM), actives largely listed as cytotoxic; note: nearly all actives have a fitted effect of over 60% in size
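Cytotoxicity via CellTiter-Glo luminescence after 72 h compound exposure at 37 degrees C. Cells: drug-selected KB-V1 line, DMEM phenol-red free plus 10% FBS. Compounds tested at multiple concentrations; normalized data fitted to concentration-effect curves.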
HT1080 IDH1KD tx – qHTS for induction of synthetic lethality in tumor cells producing 2HG: qHTS for the HT-1080-IDH1KD cell line; HT-1080 IDH1 knockdown viability, ATP luminescence, 48 h; Potency, µM (titrated, usually from 46.1 µM), for inactives: at the highest dose activity, negative = toxicity, usual class: cytotoxic; actives 2% (n = 360,000); AID 686971, 2013;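 note: 0% = DMSO wells and -100% = cell-free medium wells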
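IDH1KD HT-1080 cells, 750/well, RPMI + 5% FBS; compound pinned after 2 h settling; 48 h, 37 °C; CellTiter-Glo luminescence; % activity normalised to DMSO and no-cell wells; curves fitted, classed by r2 and efficacy.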
KB-3-1 cytotox – qHTS assay for MDR1-selective chemotherapeutics: Primary screen using the parental adenocarcinoma cell KB-3-1. KB-3-1 viability, CellTiter-Glo ATP luminescence, 72 h. Potency, µM (highest dose often 46.1 µM), hits mostly cytotoxic. actives 1.4% (n = 400,000). AID 1347075, 2019; note: nearly all actives have a fitted effect of over 60% in size
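Luminescent ATP read-out (CellTiter-Glo) measures survival of drug-naive KB-3-1 cells after 72 h compound exposure at 37 °C. Titration series was screened from lowest to highest concentration, with DMSO vehicle plates as background controls.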
TDP1 cell CPT – qHTS for Inhibitors of human tyrosyl-DNA phosphodiesterase 1 (TDP1): qHTS in cells in presence of CPT; chicken DT40 Tdp1-/-;hTDP1 cells + 20 nM CPT, ATP luminescence, 48 h; Potency, µM (highest dose often 46.2 µM), inactives show at the top dose activity change, negative = growth inhibition, actives largely listed as inhibitors; actives 12% (n = 420,000); AID 686979, 2013; note: nearly all actives have a fitted effect of over 55% in size
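Chicken DT40 Tdp1-/- cells complemented with human TDP1, 400 cells/well, exposed to compounds plus 20 nM camptothecin for at least 48 h at 37 C; viability read as ATP content by CellTiter-Glo luminescence.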
HT1080NT lethal – qHTS for induction of synthetic lethality in tumor cells producing 2HG: qHTS for the HT-1080-NT fibrosarcoma cell line. HT-1080-NT fibrosarcoma viability, CellTiter-Glo ATP luminescence, 48 h. Potency, µM (doses to about 46.1 µM), for the others: at the highest dose activity, negative = less viability, actives largely listed as cytotoxic. actives 1.6% (n = 360,000);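 note: NT is the 2HG producing partner of a matched IDH1 knockdown line; 0% = DMSO-treated cells and -100% = media-only wells without cells; nearly all actives have a fitted effect of over 55% in size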
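750 cells/well, RPMI + 5% FBS; 2 h settle, compound pin-transfer, 48 h at 37 degrees C. CellTiter-Glo 10 min RT, luminescence. Normalized to DMSO and media-only wells.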
An asterisk follows results filed as active. Rows were chosen to be rich in hits. Some 19% of all compounds tested hit in one or more screens of this group. Calls come from the whole dose curve; as a rule, active = well fitted curve in the direction sought with a large enough effect; inconclusive = small, poorly fitted or top-dose-only effect, or another doubt; inactive = no such curve, though single readings can be large; an effect the other way counts as inactive or inconclusive. Unless noted, % is set by controls: 0 for no effect and ±100 for the full control effect; potency is the fitted concentration of half-maximal effect.

Screening CC(C)c1ccccc1NC(=O)COC(=O)c1cc([N+](=O)[O-])ccc1N1CCOCC1 returned TDP1 cell noCPT 18.4µM*, KB-V1 MDR tox inactive, HT1080 IDH1KD tx -4.0%, KB-3-1 cytotox inactive, TDP1 cell CPT inconclusive and HT1080NT lethal -13.7%.
`CCN(CC)S(=O)(=O)c1ccc(C)c(NC(=O)CSc2ncc(C(F)(F)F)cc2Cl)c1` gave TDP1 cell noCPT 23.1µM*, KB-V1 MDR tox inactive, HT1080 IDH1KD tx -17.1%, KB-3-1 cytotox inactive, TDP1 cell CPT inconclusive and HT1080NT lethal 0.4%.
CCCC(=O)Nc1ccc(C(=O)NNC(=O)c2cccc([N+](=O)[O-])c2)cc1 was read as TDP1 cell noCPT -9.6%, KB-V1 MDR tox inactive, HT1080 IDH1KD tx 0.0%, KB-3-1 cytotox inactive, TDP1 cell CPT -3.9% and HT1080NT lethal -2.8%.
`COc1ccccc1N1CCN(C(=O)c2ccc3c(=O)n(Cc4ccc5c(c4)OCO5)c(=O)[nH]c3c2)CC1` gave TDP1 cell noCPT 18.4µM*, KB-V1 MDR tox inactive, HT1080 IDH1KD tx -20.4%, KB-3-1 cytotox inactive, TDP1 cell CPT 16.4µM* and HT1080NT lethal -23.5%.
For CCOC(=O)C(C(=O)OCC)c1c([N+](=O)[O-])c(=O)n2c3c(cccc13)CCC2 the results were TDP1 cell noCPT 20.6µM*, KB-V1 MDR tox inactive, HT1080 IDH1KD tx -7.4%, KB-3-1 cytotox inactive, TDP1 cell CPT inconclusive and HT1080NT lethal 0.9%.
For COc1cccc2cc(C(=O)Nc3ccc(CC(=O)O)cc3)c(=O)oc12 the results were KB-V1 MDR tox inactive and KB-3-1 cytotox inactive.
For CC1=Nc2cc(C(=O)NCCc3ccccc3)ccc2Sc2c(C)ccc(C)c21 the results were KB-V1 MDR tox 0.411µM* and KB-3-1 cytotox 0.651µM*.
Oc1ccccc1N1CCN(c2ncnc3scc(-c4ccccc4)c23)CC1 was read as TDP1 cell noCPT 23.1µM*, KB-V1 MDR tox inconclusive, HT1080 IDH1KD tx inconclusive, KB-3-1 cytotox inconclusive, TDP1 cell CPT inconclusive and HT1080NT lethal inconclusive.
Screening CCOc1ccc(-n2c(SCC(=O)Nc3cc(C)on3)nc3c([nH]c4ccccc43)c2=O)cc1 returned TDP1 cell noCPT -29.9%, KB-V1 MDR tox inactive, HT1080 IDH1KD tx -27.3%, KB-3-1 cytotox inactive, TDP1 cell CPT inconclusive and HT1080NT lethal -29.7%.
`COc1ccc(C(CC(=O)NCc2ccc(Cl)cc2)N2Cc3ccccc3C2=O)cc1OC` (configuration not stated) gave TDP1 cell noCPT 13µM* and TDP1 cell CPT 18.4µM*.
For Cn1nnnc1Sc1ncnc2scc(-c3ccccc3)c12 the results were TDP1 cell noCPT 16.4µM*, KB-V1 MDR tox inconclusive, HT1080 IDH1KD tx -22.9%, KB-3-1 cytotox inconclusive, TDP1 cell CPT 14.6µM* and HT1080NT lethal -4.4%.
Screening CC(C)(C)c1ccc(S(=O)(=O)NC(=O)C2(C)CCN2C(=O)Cc2ccc(-c3ccccc3)cc2)cc1 (configuration not stated) returned TDP1 cell noCPT -19.9%, KB-V1 MDR tox inactive, HT1080 IDH1KD tx inconclusive, KB-3-1 cytotox inactive, TDP1 cell CPT -22.4% and HT1080NT lethal inconclusive.
CCOc1ccc(OCc2ccc(C(=O)N3CCCC3)o2)cc1 was read as TDP1 cell noCPT inconclusive, KB-V1 MDR tox inconclusive, HT1080 IDH1KD tx -12.6%, KB-3-1 cytotox inactive, TDP1 cell CPT inconclusive and HT1080NT lethal 0.1%.
For Cc1cccc(N2CCN(C(=O)CNC(=O)Cc3ccccc3)CC2)c1C the results were TDP1 cell noCPT inconclusive, KB-V1 MDR tox inactive, HT1080 IDH1KD tx -10.1%, KB-3-1 cytotox inactive, TDP1 cell CPT inconclusive and HT1080NT lethal -1.1%.
CCOc1ccccc1NC(=O)COC(=O)C1CCC(=O)N1 (configuration not stated) was read as TDP1 cell noCPT -10.6%, KB-V1 MDR tox inactive, HT1080 IDH1KD tx 10.2%, KB-3-1 cytotox inactive, TDP1 cell CPT 3.1% and HT1080NT lethal 12.9%.
COC(=O)CSC1=C(C#N)C(c2cccc(F)c2)CC(=O)N1 (configuration not stated) was read as TDP1 cell noCPT 23.1µM*, KB-V1 MDR tox inconclusive, HT1080 IDH1KD tx inconclusive, KB-3-1 cytotox 16.4µM*, TDP1 cell CPT inconclusive and HT1080NT lethal 14.6µM*.
`O=C(Nc1nccs1)c1ccc(COc2ccccc2Cl)o1` gave TDP1 cell noCPT -31.3%, KB-V1 MDR tox inconclusive, HT1080 IDH1KD tx inconclusive, KB-3-1 cytotox inactive, TDP1 cell CPT -1.5% and HT1080NT lethal inconclusive.
`CN1CCN(c2ncc3nc(-c4ccccc4)c(=O)n(CCc4ccccc4)c3n2)CC1` gave TDP1 cell noCPT -12.9% and TDP1 cell CPT inconclusive.
`Cc1cc(NS(=O)(=O)c2ccc(NC(=O)COc3ccc(C#N)cc3)cc2)nc(C)n1` gave TDP1 cell noCPT -1.2%, KB-V1 MDR tox inactive, HT1080 IDH1KD tx -7.4%, KB-3-1 cytotox inactive, TDP1 cell CPT -2.3% and HT1080NT lethal 0.9%.
For Cc1[nH]n(-c2ccccc2)c(=O)c1C(C[N+](=O)[O-])c1ccc(Br)cc1 (configuration not stated) the results were TDP1 cell noCPT 9.2µM*, KB-V1 MDR tox inactive, HT1080 IDH1KD tx -17.5%, KB-3-1 cytotox inactive, TDP1 cell CPT 11.6µM* and HT1080NT lethal -25.9%.
For CNC(=S)N1CCC(C(=O)c2ccc(Cl)cc2)CC1 the results were TDP1 cell noCPT -20.7%, KB-V1 MDR tox inactive, HT1080 IDH1KD tx 10.5%, KB-3-1 cytotox inactive, TDP1 cell CPT -11.2% and HT1080NT lethal -1.0%.
O=C(OCc1ccccc1)N1CCC2CC1c1c(Cl)cccc12 (configuration not stated) was read as TDP1 cell noCPT 18.4µM*, KB-V1 MDR tox inactive, HT1080 IDH1KD tx -0.8%, KB-3-1 cytotox inactive, TDP1 cell CPT inconclusive and HT1080NT lethal -11.4%.
`CC(=O)c1ccc(N2CCN(C(=O)C3CCCN(c4ncnc5c4nc4n5CCCCC4)C3)CC2)cc1` (configuration not stated) gave TDP1 cell noCPT 14.6µM*, KB-V1 MDR tox inactive, HT1080 IDH1KD tx 4.7%, KB-3-1 cytotox inactive, TDP1 cell CPT 14.6µM* and HT1080NT lethal -1.0%.
For CN(CC(=O)Nc1ccc(Cl)cc1F)S(=O)(=O)c1ccc2c(c1)n(C)c(=O)c(=O)n2C the results were TDP1 cell noCPT -13.5%, KB-V1 MDR tox inactive, KB-3-1 cytotox inactive and TDP1 cell CPT -10.5%.
